Reference: the antibiotic and cytotoxicity screens of Wong et al. (2023)
In all, about 39,000 compounds went through this assay and about 1,500 (3.8%) were called active. The sample as a whole holds a higher share of actives than the screen did.

The molecules below were run on HSkMC (human skeletal muscle cells) (assay: cytotoxicity call (relative viability < 0.9)). Conditions: 10 µM.

Structure (SMILES) | cytotoxicity call
C[C@@H]1CN([C@H](C)CO)C(=O)c2c(c3ccccc3n2C)-c2ccccc2CO[C@H]1CN(C)Cc1ccccc1 | active
C[C@H]1CN([C@@H](C)CO)C(=O)c2cc(NC(=O)Nc3ccccc3)ccc2O[C@H]1CN(C)Cc1ccc(-c2ccccc2)cc1 | inactive
C[C@H]1CN([C@@H](C)CO)C(=O)CCCn2cc(nn2)CO[C@H]1CN(C)C(=O)C1CC1 | inactive
C[C@H](CO)N1C[C@H](C)[C@H](CN(C)Cc2ccc(Cl)c(Cl)c2)OCCCC[C@H](C)Oc2ccc(NC(=O)c3ccccc3)cc2C1=O | inactive
C[C@@H]1CCCCO[C@@H](CN(C)S(=O)(=O)c2ccc(F)cc2)[C@@H](C)CN([C@@H](C)CO)C(=O)c2cc(NS(C)(=O)=O)ccc2O1 | inactive
C[C@H](CO)N1C[C@H](C)[C@H](CN(C)Cc2cccc(C(F)(F)F)c2)Oc2ncc(-c3cccc(F)c3)cc2C1=O | inactive
COc1ccc(CNC(=O)C[C@@H]2C[C@@H]3c4cc(NS(=O)(=O)c5ccc(F)cc5)ccc4O[C@@H]3[C@H](CO)O2)cc1 | inactive
Cc1ccc(S(=O)(=O)N(C)C[C@@H]2Oc3ccc(NC(=O)Nc4ccc(C(F)(F)F)cc4)cc3CC(=O)N([C@@H](C)CO)C[C@@H]2C)cc1 | active
Cc1noc(C)c1NC(=O)N(C)C[C@@H]1OCCCC[C@H](C)Oc2ccc(NC(=O)C3CCCCC3)cc2C(=O)N([C@@H](C)CO)C[C@@H]1C | inactive
O=C1C(=O)N(C[C@@H](O)COc2cccc3ccccc23)C(=O)C(=O)N1C[C@@H](O)COc1cccc2ccccc12 | inactive
COc1ccc2c3c(n(c2c1)C)[C@@H](CO)N(C[C@]13CN(C1)C(=O)c1ccncc1)C(=O)C1CCOCC1 | inactive
C[C@H](CO)N1C[C@H](C)[C@@H](CN(C)C(=O)c2ccccc2)OCCCC[C@H](C)Oc2ccc(NC(=O)Nc3ccccc3)cc2C1=O | inactive
C[C@@H]1CN([C@H](C)CO)C(=O)c2cccc(NC(=O)Nc3ccc(C(F)(F)F)cc3)c2O[C@H]1CN(C)Cc1ccc(Cl)c(Cl)c1 | active
COc1ccc(Oc2cc(NCCC(F)(F)F)c3ncc(-c4ccc(C(=O)NC5CC5)c(C)c4)n3n2)c(F)c1F | active
COc1ccc(S(=O)(=O)N(C)C[C@@H]2OCCCC[C@@H](C)Oc3ccc(NC(=O)Nc4ccccc4)cc3C(=O)N([C@@H](C)CO)C[C@H]2C)cc1 | inactive
C[C@@H]1CN([C@H](C)CO)C(=O)c2cc(NC(=O)c3ccncc3)ccc2O[C@@H]1CN(C)S(=O)(=O)c1cn(C)cn1 | inactive
Cc1noc(C)c1S(=O)(=O)Nc1ccc2c(c1)CC(=O)N([C@@H](C)CO)C[C@@H](C)[C@H](CN(C)Cc1ccc(-c3ccccc3)cc1)O2 | active
COc1ccc(cc1)S(=O)(=O)N1C[C@]2(C1)CN([C@@H](CO)c1c2c2ccc(cc2n1C)OC)C(=O)CN(C)C | inactive
Cc1ccc(S(=O)(=O)N(C)C[C@@H]2Oc3ccc(NS(=O)(=O)c4cn(C)cn4)cc3C(=O)N([C@@H](C)CO)C[C@@H]2C)cc1 | inactive

Structure (SMILES) | cytotoxicity call
O=C(CCCCC(=O)N/N=C/c1cc[n+]([O-])cc1)NO | inactive
C[C@@H]1CCCCO[C@H](CN(C)Cc2ccc3c(c2)OCO3)[C@H](C)CN([C@H](C)CO)C(=O)c2cc(NC(=O)Nc3ccc4c(c3)OCO4)ccc2O1 | inactive
C[C@@H]1CCCCO[C@H](CN(C)Cc2ccc(Cl)c(Cl)c2)[C@@H](C)CN([C@@H](C)CO)C(=O)c2cc(NS(=O)(=O)c3cn(C)cn3)ccc2O1 | inactive
Nc1ccccc1S(N)(=O)=O | inactive
C[C@H]1CN([C@@H](C)CO)C(=O)c2cc(C#Cc3ccncc3)cnc2O[C@@H]1CN(C)S(=O)(=O)c1ccccc1F | inactive
C[C@@H]1CCCCO[C@H](CN(C)C(=O)C2CCCCC2)[C@@H](C)CN([C@H](C)CO)C(=O)c2cc(NS(=O)(=O)c3ccc(Cl)cc3)ccc2O1 | inactive
COc1ccc(NC(=O)Nc2ccc3c(c2)C(=O)N([C@H](C)CO)C[C@@H](C)[C@@H](CN(C)Cc2ccc4c(c2)OCO4)OCCCC[C@@H](C)O3)cc1 | inactive
CO[C@@H]1[C@@H](O)[C@H](O)[C@H](O)[C@H](O)[C@@H]1O | inactive
C[C@H]1CN([C@@H](C)CO)C(=O)Cc2cc(NC(=O)Nc3ccc4c(c3)OCO4)ccc2O[C@@H]1CN(C)Cc1ccc(C(F)(F)F)cc1 | inactive
C[C@H]1CN([C@@H](C)CO)C(=O)c2cc(NS(=O)(=O)c3ccccc3)ccc2O[C@H]1CN(C)Cc1ccc(-c2ccccc2)cc1 | inactive
C[C@@H]1CN([C@@H](C)CO)C(=O)c2cc(NC(=O)Nc3ccc(C(F)(F)F)cc3)ccc2O[C@H]1CN(C)C(=O)NC1CCCCC1 | inactive
C[C@H](CO)N1C[C@H](C)[C@H](CN(C)Cc2ccccc2C(F)(F)F)OCc2ccccc2-c2c(n(C)c3ccccc23)C1=O | active
COCC(=O)N1C[C@H](C)[C@@H](OC)CN(C)C(=O)c2cc(NC(=O)Nc3cccc(F)c3)ccc2OC[C@@H]1C | inactive
C=CCOC(=O)[C@H]1[C@@H]2C(=O)O[C@@H](c3ccccc3)[C@@H](c3ccccc3)N2[C@@H](c2ccc(OCCOC(=O)NCCCCCC(=O)NO)cc2)[C@@]12C(=O)Nc1ccccc12 | inactive
NS(=O)(=O)c1ccc2c(c1)COC2 | inactive
C[C@@H]1CN([C@@H](C)CO)C(=O)Cc2cc(NC(=O)Cn3cnnn3)ccc2O[C@@H]1CN(C)CC1CCCCC1 | inactive
C=C(NC(=O)C(=C)NC(=O)c1csc(C2=N[C@H]3c4csc(n4)[C@H]4NC(=O)c5csc(n5)[C@H](C(C)(O)[C@@H](C)O)NC(=O)[C@H]5CSC(=N5)C(=CC)NC(=O)[C@H]([C@@H](C)O)NC(=O)c5csc(n5)[C@]3(CC2)NC(=O)[C@H](C)NC(=O)C(=C)NC(=O)[C@H](C)NC(=O)[C@H]([C@H](C)CC)N[C@@H]2C=Cc3c([C@H](C)O)cc(nc3[C@H]2O)C(=O)O[C@@H]4C)n1)C(N)=O (some centres not stated) | active
COc1ccccc1CNC(=O)C[C@H]1C[C@H]2c3cc(NC(=O)C4CCOCC4)ccc3O[C@H]2[C@@H](CO)O1 | inactive
